# From PubChem
# Shown are actives, neighbours in structure and some others; about 3.2% of the full set was active somewhere.
# Mtb FBA inh: inhibitors of M. tuberculosis fructose-bisphosphate aldolase. purified M. tuberculosis FBA, fluorescence read-out. inhibition, % at 1 µM. 360,000 tested, 2.3% active. AID 588726
# TcdB inh: TcdB glycohydrolase inhibition | 350,000 tested, 0.24% active | inhibition, % at 9.99 µM | P18177 | TcdB glycohydrolase enzymatic assay, plate reader; in the data active means inhibition above about 10%
# Yp Topo-I inh: inhibitors of Yersinia pestis topoisomerase I; Y. pestis Topo-I cleavage product accumulation, plate reader; activity, % at 10 µM; 360,000 tested, 0.064% active; AID 504884; in the data active means activity above about 50%, passing the limit was not always enough
# GDH-TPI counter-1: inhibits GDH-TPI coupling enzymes, artifact for Mtb FBA screen. 360,000 tested, 1.2% active. AID 588335. GDH-TPI coupled enzyme counterscreen, NADH absorbance. inhibition, % at 4.8 µM; in the data active means inhibition above about 30%
# PrPC surface inh: reduces human prion protein on the cell surface. cell surface PrPC, TR-FRET read-out. inhibition, % at 13.8 µM. 370,000 tested, 0.43% active; in the data active means inhibition above about 24%
# Mtb FBA confirm: Mtb FBA inhibition, confirmed; shares compounds with Mtb FBA inh; purified M. tuberculosis FBA, fluorescence read-out; inhibition, % at 1 µM; 5,600 tested, 78% active
# GDH-TPI counter-2: counter-screen for M. tuberculosis FBA inhibitors: GDH-TPI coupled enzyme inhibition. shares compounds with Mtb FBA inh. GDH-TPI coupled enzyme counterscreen, fluorescence. inhibition, % at 1 µM. 5,600 tested, 81% active; in the data active means inhibition above about 10%
# Numbers stand for hits; – = inactive; · = no result shown; + = active, no number. Unless noted, no stated cut-off is given here; in the data, active means inhibition above about 27%; inactive means the rest.
SMILES,Mtb FBA inh,TcdB inh,Yp Topo-I inh,GDH-TPI counter-1,PrPC surface inh,Mtb FBA confirm,GDH-TPI counter-2
COc1ccc(CNC(=O)C[C@H]2C=C[C@@H](NC(=O)CN(C)C)[C@H](CO)O2)cc1,·,–,·,·,·,·,·
COc1ccc2nc(-c3ccccc3)cc(C(=O)OCC(=O)N3CCCCC3)c2c1,87.0,–,–,–,–,+,+
O=C(O)c1[nH]c2ccccc2c1NS(=O)(=O)Cc1ccccc1,61,·,–,–,–,+,174
CCOc1ccc2nc(N3CCOCC3)nc(C)c2c1,51,·,–,–,–,131,109
CCCCN(CC)C(=O)c1cc2cc3ccc(OC)cc3nc2o1,40.7,·,–,34.3,–,98.3,78.2
COC(=O)c1c(-c2ccccc2OC)sc2ccc(OC)cc12,–,–,–,–,–,·,·
O=C(O)c1ccccc1NCN1C(=O)C2CC=C(Cl)CC2C1=O (stereo unspecified),40,·,–,–,–,–,29
Nc1c2c(nc3ccccc13)CCN(Cc1ccccc1)C2,–,–,–,–,–,·,·
COc1ccc(NC(=O)N[C@H]2CC[C@H](CCNC(=O)c3cc(Cl)cc(Cl)c3)O[C@H]2CO)cc1,·,–,·,·,·,·,·
CCc1cc(=O)oc2cc(OCC(=O)N3CCC[C@H]3C(=O)O)ccc12,35,–,–,–,–,+,+
COCCNC(=O)/C(C#N)=C/c1cc(C)n(C2CCCCC2)c1C,–,–,–,–,–,·,·
O=C(COc1ccc2c(c1)oc(=O)c1ccccc12)NCCN1CCOCC1,91,–,–,–,–,128,105
COc1ccccc1-c1nnc(N)s1,46.1,–,–,–,–,85.8,75.7
Cc1ccc(-c2cnc3c(c2)C(=O)N([C@H](C)CO)C[C@@H](C)[C@@H](CN(C)CC2CCCC2)O3)cc1,·,–,·,·,·,·,·
C[C@@H]1CN([C@@H](C)CO)C(=O)c2cccc(NC(=O)c3ccncc3)c2O[C@H]1CN(C)CC1CCCCC1,·,–,·,·,·,·,·
c1cncc(-c2nnc(-c3cccs3)o2)c1,51,·,–,–,–,70,47
Cn1ccc2c(-c3ccc(C(C)(C)C)cc3)cc3c(c21)C1CCC3O1 (stereo unspecified),–,–,·,·,–,·,·
CC(C)NC(=O)N(C)C[C@@H]1OCCCC[C@@H](C)Oc2ccc(NS(C)(=O)=O)cc2C(=O)N([C@@H](C)CO)C[C@H]1C,·,–,·,·,·,·,·
CCOC(=O)c1sc(NC(C)=O)cc1C,–,–,–,–,–,·,·
N#C[C@H]1[C@@H](c2ccccc2-c2ccccc2F)[C@H](CO)N1C(=O)c1ccccn1,·,–,·,·,·,·,·
COc1ccc(-c2noc(C3CCCN(C(=O)c4cccc(C)c4)C3)n2)cc1 (stereo unspecified),78,–,–,–,–,115,77
O=[N+]([O-])c1ccc2c(c1)S(=O)c1ccccc1-2 (stereo unspecified),27,–,–,–,–,147,110
COCC(=O)Nc1ccc2c(c1)OC[C@@H](C)N(C(=O)Cc1cccnc1)C[C@@H](C)[C@H](OC)CN(C)C2=O,·,–,·,·,·,·,·
CCOC(=O)N1CCC(NC(=O)CCN2C(=O)C3C4C=CC(C4)C3C2=O)CC1 (stereo unspecified),84,·,–,–,–,+,+
CN(CC1CCCN(CCc2ccc(F)cc2)C1)C(=O)CCC(F)(F)F (stereo unspecified),–,–,–,–,–,·,·
SMILES,Mtb FBA inh,TcdB inh,Yp Topo-I inh,GDH-TPI counter-1,PrPC surface inh,Mtb FBA confirm,GDH-TPI counter-2
COc1ccc(C2CC(O)(c3ccccc3)Oc3cc(OC)c(OC)c(OC)c32)cc1 (stereo unspecified),–,–,–,–,–,·,·
Nc1nnc(-c2cccc([N+](=O)[O-])c2)s1,–,–,–,–,–,·,·
O=C(NCC1CCCO1)C1c2ccccc2C(=O)N1C1CCCCCC1 (stereo unspecified),41,–,–,–,·,112,97
C[C@@H]1CN([C@H](C)CO)C(=O)c2cc(C#CCN(C)C)cnc2O[C@@H]1CN(C)C(=O)Nc1cccc(F)c1,·,–,·,·,·,·,·
C[C@H](CO)N1C[C@H](C)[C@H](CN(C)S(=O)(=O)c2cccs2)Oc2ccc(NC(=O)Cn3cnnn3)cc2C1=O,·,–,·,·,·,·,·
COP(=O)(OC)c1nc(-c2ccccc2)oc1NCc1ccccc1,107,·,–,–,–,86,70
Cc1ccc(-c2ccc(CO)o2)cc1N,30,–,–,–,–,187,121
COc1cccc(NC(=O)C[C@H]2CC[C@@H]3[C@H](COc4ccc(NC(=O)c5ccccc5F)cc4C(=O)N3C)O2)c1,·,–,·,·,·,·,·
COCCNC(=O)CCc1c(C)nc2c(c(C)nn2-c2ccc(C)cc2)c1C,54.6,–,–,–,–,63.0,48.8
CN1CCN(C(=O)C[C@@H]2CC[C@H]3[C@@H](COC[C@@H](O)CN3CC3CCCC3)O2)CC1,·,–,·,·,·,·,·
CCOc1ccc(-c2cc(C(=O)N3CCN(c4ccccn4)CC3)c3ccccc3n2)cc1,–,–,–,–,–,·,·
Cc1c(CCC(=O)N2CCC[C@H]2C(=O)O)c(=O)oc2c(C)c3oc4c(c3cc12)CCCC4,–,–,–,–,–,·,·
CCCCn1c(-c2cccc(Br)c2)nc2cc3[nH]c(=O)c(C(C)C)nc3cc21,34,–,–,–,–,–,–
CCOC(=O)CNC(=O)c1cc2c(=O)[nH]c3ccc(C)cc3c2s1,32,–,–,–,–,118,97
CCCCc1cc(=O)oc2cc(C)cc(OC(C)C(=O)NCc3ccccn3)c12 (stereo unspecified),63.0,–,–,–,–,153.1,122.0
O=C(COC(=O)c1ccccc1NCCO)Nc1ccc(S(=O)(=O)NC2=NCCCCC2)cc1,84,–,–,–,–,84,61
Cc1ccc(-c2cc[n+](Cc3ccccc3)cc2)cc1,67,–,–,–,–,+,+
O=C(NCCCn1ccnc1)c1cc(-c2ccncc2)nc2ccccc12,–,–,–,–,–,·,·
COc1ccc(S(=O)(=O)N(C)C[C@@H]2Oc3ccc(NS(=O)(=O)c4cn(C)cn4)cc3CC(=O)N([C@H](C)CO)C[C@H]2C)cc1,·,–,·,·,·,·,·
CCCC(=O)Nc1c(-c2ccccc2OC)c(=O)c2ccccc2n1C,–,–,–,–,–,·,·
C[C@@H]1CN([C@@H](C)CO)C(=O)c2cccc(NC(=O)Nc3ccccc3)c2O[C@H]1CN(C)S(C)(=O)=O,·,–,·,·,·,·,·
Cc1noc(C)c1NC(=O)NCC[C@@H]1CC[C@@H](NC(=O)c2ccccc2)[C@H](CO)O1,·,–,·,·,·,·,·
CCC(C)/C(C)=N/NC(=O)C1COc2ccccc2O1 (stereo unspecified),–,–,–,–,–,·,·
CCCC(=O)N=C1SC2CS(=O)(=O)CC2N1c1ccc(-c2nc3ccc(C)cc3s2)cc1 (stereo unspecified),53,–,–,–,–,141,103
CCCNC(=O)Nc1ccc2c(c1)C(=O)N(C)C[C@@H](OC)[C@@H](C)CN(Cc1cncnc1)[C@H](C)CO2,·,–,·,·,·,·,·
CCCCCCc1c(C)c2ccc(OCC(=O)N3CCC[C@H]3C(=O)O)c(C)c2oc1=O,81,–,–,–,–,148,113
